These results are taken from PubChem BioAssay AID431 (Sanford-Burnham Center for Chemical Genomics, 2006).

The whole screen tested about 63,000 compounds, of which about 1,100 (1.7%) were called active.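 Rule for the calls: active = compounds whose percent cytotoxicity in the single-dose primary screen, scaled between solvent and toxic-drug controls, exceeds 50; inactive = the rest.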 What follows is part of a selection rich in actives, with near analogues and random picks from the rest. Entries with a potency or affinity are not part of this list.

A short description of the experiment: cytotoxicity in KRAS-transformed pancreatic duct cells, primary screen, cell-based, fluorescence, HTS (AID 431).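 Note: 0% = DMSO solvent wells and 100% = doxorubicin-treated wells.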 The note with it: HPDE-C7K KRASV12 cells, Alamar Blue viability, 48 h; at 10 µM; active compounds read high. (Alamar Blue is a resazurin reagent that responds to reducing activity.)
For the molecule `COc1ccc(Nc2cc(=O)n(C3CCCCC3)c(=O)[nH]2)c(OC)c1`, the cytotoxicity was -8.6% (inactive).
With `Oc1ccc(CNc2ccc(F)cc2)c2cccnc12`, the cytotoxicity is 53.3% (active).
Next, `COc1ccc(C)cc1NC(=O)c1ccc(S(=O)(=O)N2CCOCC2)cc1`: -1.3% (inactive); `Cc1cc(-c2ccccc2)c(C#N)c(N)n1`: 12.6% (inactive).
Turning to `CSc1nc(SCC(=O)NCc2ccco2)c2c3c(sc2n1)COC(C)(C)C3`, the cytotoxicity is 50.1% (active).
In the case of `Cc1c(C(=O)OCc2ccccc2)[nH]c2c1C(=O)CC(c1ccco1)C2` (centres undefined) it was 68.1% (active); in that of `Fc1ccc(-c2ccc(-c3nn4c(-c5ccco5)nnc4s3)o2)cc1`, 83.7% (active).
Turning to `Cc1ccc(NC(=O)c2cc(NC(=O)c3ccco3)ccc2N2CCCCC2)cc1`, the cytotoxicity is 19.3% (inactive).
In the case of `COc1ccc(C2CCCN2C(=O)Nc2ccc(F)cc2)cc1OC` (centres undefined) it was -15.2% (inactive); in that of `O=C(NCc1ccc2c(c1)OCO2)c1cc2n(n1)C(C(F)(F)F)CC(c1ccc3c(c1)OCO3)N2` (centres undefined), 21.6% (inactive); in that of `O=C(CSc1c2c(nc3ccc(Cl)cc13)CCCC2)N1CCN(C(=O)c2ccco2)CC1`, 105% (active).
Turning to `Cc1c(NC(=O)COC(=O)C2CC3C=CC2C3)c(=O)n(-c2ccccc2)n1C` (centres undefined), the cytotoxicity is -2.3% (inactive).
Turning to `O=C(CCCn1c(=S)[nH]c2ccccc2c1=O)NCc1ccco1`, the cytotoxicity was -11% (inactive).
Next, `COc1cccc(OC)c1-c1nn2c(-c3ccccc3Cl)nnc2s1`: 17.5% (inactive).
`COCCn1c(SCC(=O)N2CCCCC2)nc2ccccc2c1=O`: the cytotoxicity is 4.9% (inactive).
As for `N#CC(C(=O)NC1CCCCC1)c1nc2ccccc2nc1N1CCCCC1` (centres undefined), the cytotoxicity was -0.2% (inactive).
Turning to `COC(=O)C1=C(C)NC(C)=C(C(=O)OC)C1c1ccc(OC(=O)c2ccco2)cc1`, the cytotoxicity is 11% (inactive).
In the case of `CCOC(=O)Cn1nc(-c2ccc(Cl)cc2)cc1N` it was 0.5% (inactive).
For the molecule `COc1ccc(-n2c3c(cc(C(=O)Nc4ccc5c(c4)C(=O)NC5=O)c2=O)C(=O)CCC3)cc1`, the cytotoxicity is 61.2% (active).
In the case of `CCCCn1c(SCc2c(C)noc2C)nc2cc(S(N)(=O)=O)ccc21` it was 39.5% (inactive).
With `O=P(O)(CCc1ccccc1)CN1CCCCC1`, the cytotoxicity was 2.1% (inactive).
Take `CCCCC(=O)Nc1nc(C)c(C(C)=O)s1`: the cytotoxicity was -0.2% (inactive).
Turning to `CC1(C)Cc2c(sc3c2c(=N)n(Cc2ccco2)c(=O)n3CC(=O)Nc2ccccc2)CO1`, the cytotoxicity was 8.6% (inactive).
Consider `Cc1cc(=O)[nH]c(-n2nc(C)cc2C)n1`, for which the cytotoxicity is -16% (inactive).
Next, `O=C(O)c1ccc(Cl)c(S(=O)(=O)NCc2ccco2)c1`: -11.1% (inactive); `COc1ccc(NC(=O)c2ccc(Cl)c(S(=O)(=O)N3CCc4ccccc4C3)c2)cn1`: 80% (active).
On to `O=C(Nc1ncc(Cc2ccccc2)s1)C1CCCO1` (centres undefined), for which the cytotoxicity is 6.8% (inactive).
In the case of `CC(=O)O[C@]1(C(C)=O)CC[C@H]2[C@@H]3C=C(Cl)C4=CC(=O)CC[C@]4(C)[C@H]3CC[C@@]21C` it was 76.4% (active).
In the case of `N#Cc1nc(-c2ccc(OCc3ccccc3)cc2)oc1NCCN1CCOCC1` it was 12.8% (inactive); in that of `Cc1cc(C)n(CC(O)Cn2c3ccccc3c3ccccc32)c(=O)n1` (centres undefined), 11.5% (inactive); in that of `CCOc1ccccc1-c1nnc(SCC(=O)Nc2ccccc2)o1`, -17.6% (inactive).
Take `COc1ccc(CCNc2oc(COc3ccccc3F)nc2C#N)cc1`: the cytotoxicity was 23.7% (inactive).
Next, `COc1cc(C(=O)OC(C)CN2CCN(C)CC2)cc(OC)c1OC` (centres undefined): -37.3% (inactive).
Next, `O=C(CCN1CCN(CCC(=O)c2ccccc2)CC1)c1ccccc1`: -9.4% (inactive); `CCCC(N)CCCCCC(=O)O` (centres undefined): 4.3% (inactive).
Next, `COc1ccccc1NC(=O)c1cc2n(n1)C(C(F)(F)F)CC(c1ccc3c(c1)OCO3)N2` (centres undefined): 41.8% (inactive).
Regarding `CCc1nnc(NC(=O)c2ccc(S(=O)(=O)N(CCOC)CCOC)cc2)o1`, the cytotoxicity is -0.3% (inactive).
For the molecule `CC(C)c1ccc(Nc2nc(NCc3ccco3)nc(N3CCOCC3)n2)cc1`, the cytotoxicity was 35.8% (inactive).
In the case of `COc1ccc(C2C(C(=O)Nc3ccccc3OC)=C(C)Nc3ncnn32)cc1` (centres undefined) it was -6.4% (inactive).
`CCOC(=O)c1ccc(N=c2sc(C(=O)OC)cc(=O)n2C2CC2)cc1`: the cytotoxicity is 14.1% (inactive).
As for `N#Cc1c(N)nc2c(c1N)CC(=O)N2c1ccccc1-c1ccccc1`, the cytotoxicity was 5.8% (inactive).
In the case of `Cc1cc(C)c(NC2=NCC(=O)N2C2CCCCC2)c(C)c1`, the cytotoxicity is -9.5% (inactive).
In the case of `c1ccc(C2=Nn3c(nnc3-c3n[nH]c4c3CCC4)SC2)cc1`, the cytotoxicity was 10.4% (inactive).
In the case of `COC(=O)C1(CCSC)NC(c2ccccc2OC)C2C(=O)N(C)C(=O)C21` (centres undefined) it was 8% (inactive); in that of `CCOC(=O)C1CCN(C(=O)COc2ccc(Br)cc2)CC1`, 6.3% (inactive); in that of `COc1ccc(NC(=O)CSc2nnc(-c3ccccc3C)n2N)cc1OC`, -2.1% (inactive).
Consider `CCOC(=O)c1cc2c(=O)n3cccc(C)c3nc2n(C)c1=N`, for which the cytotoxicity was 58.1% (active).
In the case of `O=C(CCCOc1ccc(Cl)cc1Cl)N1CCN(c2ccccn2)CC1` it was 1.2% (inactive); in that of `CN(C)CCCN1c2ccccc2CCc2ccccc21`, 20.3% (inactive).
Next, `O=C(C1CC1)N1CCc2cc(Br)cc(S(=O)(=O)NCCCN3CCCC3)c21`: 1.3% (inactive); `O=c1[nH]c2ccc(Cl)cc2c(-c2ccccc2)c1N1CCOCC1`: 12.4% (inactive); `C=CCn1c(SCC(=O)NCc2ccco2)nnc1-c1ccc2ccccc2n1`: 16.6% (inactive).
In the case of `CCc1nnc(NC(=O)c2cccc(OC)c2)s1` it was 9.1% (inactive); in that of `COc1ccc(OC)c(Nc2cc(-c3ccccc3)nc(N)n2)c1`, 57.6% (active); in that of `CCc1ccc2oc(-c3cccc(NC(=O)c4cccnc4)c3)nc2c1`, 10.6% (inactive).
As to `Cc1nc(Sc2nnnn2C)c2c3c(sc2n1)CCC3`, the cytotoxicity was 68.5% (active).
Take `O=C1c2ccccc2-c2ncnc3cccc1c23`: the cytotoxicity is -4.9% (inactive).
As to `CCN(Cc1cc2ccccc2[nH]c1=O)C(=O)C1CCCCC1`, the cytotoxicity is -7.8% (inactive).
Next, `Cc1ccc(CN2CC34C=CC(O3)C(C(=O)NCc3ccc5c(c3)OCO5)C4C2=O)cc1` (centres undefined): -15.5% (inactive); `O=C(COc1ccc(Cl)cc1)Nc1ccc2oc(-c3ccncc3)nc2c1`: -3% (inactive); `c1ccc(-c2nc(NCc3ccco3)c3ccccc3n2)nc1`: 20% (inactive).
Regarding `CCOC(=O)CN(Cc1ccccc1)S(=O)(=O)c1ccc(NC(C)=O)cc1`, the cytotoxicity was 8.6% (inactive).
Next, `CCNC(=O)CP(=O)(c1ccccc1)c1ccccc1`: 1.9% (inactive); `CCOC(=O)N1CCN(C(=O)CCS(=O)(=O)c2ccc(Br)s2)CC1`: -3.8% (inactive).
With `COc1cccc(-c2nc(-c3ccc(NC(=O)c4cccnc4)cc3)no2)c1`, the cytotoxicity was 44.3% (inactive).
On to `CCOC(=O)c1[nH]c2ccc(F)cc2c1NC(=O)CN1CCN(C/C=C/c2ccccc2)CC1`, for which the cytotoxicity was 65% (active).
As to `COc1cccc(C2=CC(c3ccc(N(C)C)cc3)n3nnnc3N2)c1` (centres undefined), the cytotoxicity is -3.6% (inactive).
Consider `O=C(O)c1cccc(S(=O)(=O)N2CCCC2)c1`, for which the cytotoxicity was -8.3% (inactive).
On to `CC(=O)O[C@@]12CO[C@@H]1C[C@H](O)[C@@]1(C)C(=O)[C@H](O)C3=C(C)[C@@H](OC(=O)[C@H](O)[C@@H](NC(=O)OC(C)(C)C)c4ccccc4)C[C@](O)([C@@H](OC(=O)c4ccccc4)[C@H]21)C3(C)C`, for which the cytotoxicity was 52.1% (active).
Next, `CCn1c(SCC(=O)N2CCc3ccccc32)nnc1-c1ccncc1`: -9.5% (inactive); `CC(=O)OC1CC2(C)C(=O)CCC2C2CCc3cc(O)ccc3C12` (centres undefined): -12.1% (inactive).
In the case of `C/C(Cl)=C\Cn1c(N2CCCCCC2)nc2c1c(=O)n(C)c(=O)n2C`, the cytotoxicity is 12% (inactive).
Consider `COc1cc(NC(=O)Nc2ccccc2)c(OC)cc1NC(=O)CN1CCCCC1`, for which the cytotoxicity was -3.3% (inactive).
Turning to `Cc1ccc(S(=O)(=O)/C(C#N)=C/c2c(N3CCN(C)CC3)nc3ccccn3c2=O)cc1`, the cytotoxicity was -0.5% (inactive).
In the case of `COc1cccc(-c2nc(NC(C)(C)C)c3ccccc3n2)c1O` it was 20.9% (inactive); in that of `CC(C)C[C@H](NC(=O)NCc1ccc(Cl)cc1)C(=O)O`, 5.3% (inactive); in that of `Cc1ccc(N2C(=O)CSC23C(=O)Nc2ccccc23)cc1` (centres undefined), -5.4% (inactive).
`C=C(C)COc1ccc(-c2n[nH]c(C)c2Oc2ccccc2OC)c(O)c1`: the cytotoxicity was 66.1% (active).
In the case of `CCCCOc1ncnc2c1[nH]c1ccc(F)cc12`, the cytotoxicity was 5% (inactive).
Next, `Cn1c(=O)c2c(nc(NCCCN3CCOCC3)n2Cc2ccc(Cl)cc2)n(C)c1=O`: -3.3% (inactive); `Cc1c(NC(=O)CSc2nnnn2Cc2ccccc2)c(=O)n(-c2ccccc2)n1C`: -13.5% (inactive).
As to `CCO/C=N/c1c(C#N)c(CC#N)nn1-c1ccccc1`, the cytotoxicity is -4.3% (inactive).
In the case of `CC[C@]1(O)C[C@@H]2CN(CCc3c([nH]c4ccccc34)[C@@](C(=O)OC)(c3cc4c(cc3OC)N(C)[C@H]3[C@@](O)(C(=O)OC)[C@H](OC(C)=O)[C@]5(CC)C=CCN6CC[C@]43[C@@H]65)C2)C1` it was 74.9% (active); in that of `Cc1cc(C#N)c(C)n1-c1cc(C(F)(F)F)ccc1N1CCOCC1`, -11.9% (inactive).
In the case of `c1nc(N2CCN(Cc3ccc4c(c3)OCO4)CC2)c2[nH]cnc2n1` it was -0.7% (inactive); in that of `CC1(C)Nc2ccc(O)cc2-c2c1ssc2=S`, 87.7% (active).
In the case of `CCc1ccc(-c2nc(CN3CCC(C(=O)NCCN(CC)c4ccccc4)CC3)c(C)o2)cc1` it was 39.2% (inactive); in that of `O=C(NC1CCCCC1)N1CCC(n2c(=O)[nH]c3ccccc32)CC1`, -0.1% (inactive).
`O=C(CN1CCN(CCOCCO)CC1)N1c2ccccc2Sc2ccc(Cl)cc21`: the cytotoxicity is -26% (inactive).
Next, `CCN(CC)CCCN1C(=O)c2oc3ccccc3c(=O)c2C1c1cccc(OC)c1OC` (centres undefined): -9.4% (inactive); `C=CCN1C(=Nc2ccccc2)SC/C1=C\C(=O)OC`: -1.6% (inactive).
In the case of `COc1cc2c(C(=O)N3CCN(Cc4ccc5c(c4)OCO5)CC3)cn(C)c(=O)c2cc1OC` it was -9% (inactive); in that of `c1ccc(-c2cc(-c3nn4c(-c5ccco5)nnc4s3)c3ccccc3n2)cc1`, 51.3% (active).
For `FC(F)(F)c1ccccc1Nc1nccs1`, the cytotoxicity was 14.9% (inactive).
With `Cc1cc(-n2c(=O)c(C#N)cc3c(=O)n4ccccc4nc32)no1`, the cytotoxicity is -4.7% (inactive).
Next, `Cc1nn2c(-c3ccc(Cl)cc3Cl)nnc2s1`: -0.2% (inactive); `Nc1ccc(-c2nc3ccccc3[nH]2)cc1`: -4.1% (inactive); `COc1ccc(Br)cc1-c1nc(C)c(C(C)=O)n1O`: 9.6% (inactive).
Consider `O=C(CS(=O)(=O)c1ccccc1)N1CCCCCC1`, for which the cytotoxicity was -9.5% (inactive).
